Data from PubChem BioAssay AID1159580 (chemical genetic matrix, 2015).
The campaign covered roughly 5,500 compounds. About 2,000 (36%) were called active. Not shown: some 18% with an inconclusive outcome. No stated cut-off is given here; in the data, active means normalized growth mostly below about 0.91 (no sharp cut-off); inconclusive means no clear call, values can overlap the other calls; inactive means mostly above about 0.92. The list shows a part of the results.

Assay: chemical genetic growth profiling, strain panel (AID 1159580);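 further: tested at 20 µM; growth read once vehicle control cultures reached saturation at 30 °C; 1 = growth at the plate median or of vehicle wells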
Details: growth OD
[1] = S. cerevisiae deletion strains, locus YAL013W, strain DEP1, stronger effect = lower value
[2] = S. cerevisiae deletion strains, locus YBR229C, strain ROT2, stronger effect = lower value
[3] = S. cerevisiae deletion strains, locus YDL101C, strain DUN1, stronger effect = lower value
[4] = S. cerevisiae deletion strains, locus YDR150W, strain NUM1, stronger effect = lower value
[5] = S. cerevisiae deletion strains, locus YEL061C, strain CIN8, stronger effect = lower value
[6] = S. cerevisiae deletion strains, locus YGR078C, strain PAC10, stronger effect = lower value
[7] = S. cerevisiae deletion strains, locus YHR030C, strain SLT2, stronger effect = lower value
[8] = S. cerevisiae deletion strains, locus YHR087W, strain rtc3, stronger effect = lower value
[9] = S. cerevisiae deletion strains, locus YJR043C, strain POL32, stronger effect = lower value
[10] = S. cerevisiae deletion strains, locus YJR075W, strain HOC1, stronger effect = lower value
[11] = S. cerevisiae deletion strains, locus YLR039C, strain RIC1, stronger effect = lower value
[12] = S. cerevisiae deletion strains, locus YLR058C, strain SHM2 (second series), stronger effect = lower value
[13] = S. cerevisiae deletion strains, locus YLR085C, strain ARP6, stronger effect = lower value
[14] = S. cerevisiae deletion strains, locus YLR262C, strain YPT6, stronger effect = lower value
[15] = S. cerevisiae deletion strains, locus YML094W, strain GIM5, stronger effect = lower value
[16] = S. cerevisiae deletion strains, locus YMR219W, strain ESC1, stronger effect = lower value
[17] = S. cerevisiae deletion strains, locus YMR263W, strain SAP30, stronger effect = lower value
[18] = S. cerevisiae deletion strains, locus YNL153C, strain GIM3, stronger effect = lower value
[19] = S. cerevisiae deletion strains, locus YNL298W, strain CLA4 (second series), stronger effect = lower value
[20] = S. cerevisiae deletion strains, locus YNL322C, strain KRE1, stronger effect = lower value
[21] = S. cerevisiae deletion strains, locus YNR030W, strain Alg12, stronger effect = lower value
[22] = S. cerevisiae deletion strains, locus YOL006C, strain TOP1, stronger effect = lower value
[23] = S. cerevisiae deletion strains, locus YPL055C, strain LGE1, stronger effect = lower value
[24] = S. cerevisiae deletion strains, locus YPL241C, strain CIN2, stronger effect = lower value
[25] = S. cerevisiae deletion strains, locus YPR135W, strain CTF4, stronger effect = lower value
[26] = S. cerevisiae deletion strains, locus YAR019C, strain CDC15, stronger effect = lower value
[27] = S. cerevisiae deletion strains, locus YBL105C, strain PKC1, stronger effect = lower value
[28] = S. cerevisiae deletion strains, locus YBR135W, strain CKS1, stronger effect = lower value
[29] = S. cerevisiae deletion strains, locus YBR136W, strain MEC1, stronger effect = lower value
[30] = S. cerevisiae deletion strains, locus YBR160W, strain CDC28, stronger effect = lower value
[31] = S. cerevisiae deletion strains, locus YDL017W, strain CDC7, stronger effect = lower value
[32] = S. cerevisiae deletion strains, locus YDL028C, strain MPS1, stronger effect = lower value
[33] = S. cerevisiae deletion strains, locus YDL108W, strain KIN28, stronger effect = lower value
[34] = S. cerevisiae deletion strains, locus YDL132W, strain cdc53, stronger effect = lower value
[35] = S. cerevisiae deletion strains, locus YDL214C, strain PRR2, stronger effect = lower value
[36] = S. cerevisiae deletion strains, locus YDR052C, strain DBF4, stronger effect = lower value
[37] = S. cerevisiae deletion strains, locus YDR054C, strain cdc34, stronger effect = lower value
[38] = S. cerevisiae deletion strains, locus YDR226W, strain ADK1, stronger effect = lower value
[39] = S. cerevisiae deletion strains, locus YDR477W, strain SNF1, stronger effect = lower value
[40] = S. cerevisiae deletion strains, locus YER123W, strain YCK3, stronger effect = lower value
[41] = S. cerevisiae deletion strains, locus YER133W, strain GLC7, stronger effect = lower value
[42] = S. cerevisiae deletion strains, locus YFL009W, strain cdc4, stronger effect = lower value
[43] = S. cerevisiae deletion strains, locus YFL029C, strain CAK1, stronger effect = lower value
[44] = S. cerevisiae deletion strains, locus YFR003C, strain YPI1, stronger effect = lower value
[45] = S. cerevisiae deletion strains, locus YFR019W, strain FAB1, stronger effect = lower value
[46] = S. cerevisiae deletion strains, locus YFR028C, strain CDC14, stronger effect = lower value
[47] = S. cerevisiae deletion strains, locus YGR040W, strain KSS1, stronger effect = lower value
[48] = S. cerevisiae deletion strains, locus YGR052W, strain FMP48, stronger effect = lower value
[49] = S. cerevisiae deletion strains, locus YGR092W, strain DBF2, stronger effect = lower value
[50] = S. cerevisiae deletion strains, locus YHR079C, strain IRE1, stronger effect = lower value
[51] = S. cerevisiae deletion strains, locus YHR082C, strain KSP1, stronger effect = lower value
[52] = S. cerevisiae deletion strains, locus YHR205W, strain SCH9, stronger effect = lower value
[53] = S. cerevisiae deletion strains, locus YIL147C, strain SLN1, stronger effect = lower value
[54] = S. cerevisiae deletion strains, locus YJL095W, strain BCK1, stronger effect = lower value
[55] = S. cerevisiae deletion strains, locus YJL128C, strain PBS2, stronger effect = lower value
[56] = S. cerevisiae deletion strains, locus YJL157C, strain FAR1, stronger effect = lower value
[57] = S. cerevisiae deletion strains, locus YJR016C, strain ILV3, stronger effect = lower value
[58] = S. cerevisiae deletion strains, locus YJR066W, strain TOR1 (second series), stronger effect = lower value
[59] = S. cerevisiae deletion strains, locus YJR066W, strain TOR1, stronger effect = lower value
[60] = S. cerevisiae deletion strains, locus YKL048C, strain ELM1, stronger effect = lower value
[61] = S. cerevisiae deletion strains, locus YKL067W, strain YNK1, stronger effect = lower value
[62] = S. cerevisiae deletion strains, locus YKL101W, strain HSL1, stronger effect = lower value
[63] = S. cerevisiae deletion strains, locus YKL193C, strain SDS22, stronger effect = lower value
[64] = S. cerevisiae deletion strains, locus YKL203C, strain TOR2, stronger effect = lower value
[65] = S. cerevisiae deletion strains, locus YLR113W, strain HOG1, stronger effect = lower value
[66] = S. cerevisiae deletion strains, locus YLR133W, strain CKI1, stronger effect = lower value
[67] = S. cerevisiae deletion strains, locus YLR403W, strain SFP1, stronger effect = lower value
[68] = S. cerevisiae deletion strains, locus YML070W, strain DAK1, stronger effect = lower value
[69] = S. cerevisiae deletion strains, locus YMR001C, strain CDC5, stronger effect = lower value
[70] = S. cerevisiae deletion strains, locus YMR205C, strain PFK2 (second series), stronger effect = lower value
[71] = S. cerevisiae deletion strains, locus YMR277W, strain FCP1, stronger effect = lower value
[72] = S. cerevisiae deletion strains, locus YNL006W, strain LST8, stronger effect = lower value
[73] = S. cerevisiae deletion strains, locus YNL020C, strain ARK1, stronger effect = lower value
[74] = S. cerevisiae deletion strains, locus YNL161W, strain CBK1, stronger effect = lower value
[75] = S. cerevisiae deletion strains, locus YNL183C, strain NPR1, stronger effect = lower value
[76] = S. cerevisiae deletion strains, locus YNL207W, strain RIO2, stronger effect = lower value
[77] = S. cerevisiae deletion strains, locus YNL222W, strain SSU72, stronger effect = lower value
[78] = S. cerevisiae deletion strains, locus YNL307C, strain MCK1 (second series), stronger effect = lower value
[79] = S. cerevisiae deletion strains, locus YOL078W, strain AVO1, stronger effect = lower value
[80] = S. cerevisiae deletion strains, locus YOL136C, strain PFK27, stronger effect = lower value
[81] = S. cerevisiae deletion strains, locus YOR061W, strain CKA2, stronger effect = lower value
[82] = S. cerevisiae deletion strains, locus YOR119C, strain RIO1, stronger effect = lower value
[83] = S. cerevisiae deletion strains, locus YOR231W, strain MKK1, stronger effect = lower value
[84] = S. cerevisiae deletion strains, locus YOR329C, strain SCD5, stronger effect = lower value
[85] = S. cerevisiae deletion strains, locus YPL031C, strain PHO85, stronger effect = lower value
[86] = S. cerevisiae deletion strains, locus YPL153C, strain RAD53, stronger effect = lower value
[87] = S. cerevisiae deletion strains, locus YPL204W, strain HRR25, stronger effect = lower value
[88] = S. cerevisiae deletion strains, locus YPL209C, strain IPL1, stronger effect = lower value
[89] = S. cerevisiae deletion strains, locus YPL256C, strain CLN2, stronger effect = lower value
[90] = S. cerevisiae deletion strains, locus YPR025C, strain CCL1, stronger effect = lower value
[91] = S. cerevisiae deletion strains, locus YPR106W, strain ISR1, stronger effect = lower value
[92] = S. cerevisiae deletion strains, locus YPR111W, strain DBF20, stronger effect = lower value
[93] = S. cerevisiae deletion strains, strain NNK1, stronger effect = lower value
[94] = S. cerevisiae deletion strains, strain TSCII, stronger effect = lower value

Measured: normalized growth

Cc1ccc(NC(=S)C(C#N)C(=O)N2CCCC2)c(C)c1 (configuration not stated)
inactive: [1] 1.01 | [2] 0.998 | [3] 1.01 | [4] 0.928 | [5] 1.02 | [6] 0.988 | S. cerevisiae deletion strains, locus YGR229C, strain SMI1, stronger effect = lower value 1 | [7] 1.06 | [8] 1.01 | [9] 1.01 | [10] 1.02 | S. cerevisiae deletion strains, locus YKL190W, strain CNB1, stronger effect = lower value 1.01 | [11] 1.02 | [12] 0.995 | [13] 1.06 | [14] 1 | [15] 1.03 | [16] 1 | [17] 0.922 | S. cerevisiae deletion strains, locus YMR307W, strain GAS1, stronger effect = lower value 1.03 | [18] 0.98 | [19] 1.03 | [20] 0.988 | [21] 1.02 | [22] 1.04 | [23] 0.948 | [24] 1.02 | [25] 1.04

CC(C)Sc1c(Cl)cccc1NC(=O)Nc1ccccc1
active: [7] 0.666 | [65] 0.765 | [89] 0.803
inactive: [26] 0.971 | [27] 0.97 | [28] 0.96 | [29] 0.959 | [30] 0.962 | [31] 0.968 | [32] 0.962 | [3] 0.976 | [33] 0.966 | [34] 0.974 | [35] 0.871 | [36] 0.973 | [37] 0.959 | [38] 0.976 | [39] 0.867 | [40] 0.813 | [41] 0.899 | [42] 0.97 | [43] 0.964 | [44] 0.957 | [45] 0.872 | [46] 0.963 | [47] 0.843 | [48] 0.937 | [49] 0.836 | [50] 0.898 | [51] 0.858 | [52] 0.788 | [53] 0.964 | [54] 0.803 | [55] 0.966 | [56] 0.895 | [57] 0.97 | [58] 0.915 | [59] 0.835 | [60] 0.874 | [61] 0.892 | [62] 0.891 | [63] 0.963 | [64] 0.891 | [66] 0.857 | [67] 0.863 | [68] 0.869 | [69] 0.967 | [70] 0.863 | [71] 0.962 | [72] 0.975 | [73] 0.861 | [74] 0.975 | [75] 0.827 | [76] 0.965 | [77] 0.964 | [78] 0.771 | [79] 0.964 | [80] 0.86 | [81] 0.895 | [82] 0.935 | [83] 0.883 | [84] 0.966 | [85] 0.853 | [86] 0.867 | [87] 0.839 | [88] 0.973 | [90] 0.961 | [91] 0.964 | [92] 0.951 | [93] 0.942 | [94] 0.963

CC(C)Sc1c(Cl)cccc1NC(=O)Nc1cccc(C(F)(F)F)c1
inactive: [26] 0.981 | [27] 0.977 | [28] 0.972 | [29] 0.978 | [30] 0.981 | [31] 0.984 | [32] 0.979 | [3] 0.98 | [33] 0.972 | [34] 0.975 | [35] 0.927 | [36] 0.979 | [37] 0.97 | [38] 0.965 | [39] 0.916 | [40] 0.888 | [41] 0.945 | [42] 0.99 | [43] 0.976 | [44] 0.974 | [45] 0.918 | [46] 0.974 | [47] 0.908 | [48] 1.04 | [49] 0.94 | [50] 0.953 | [51] 0.96 | [52] 0.891 | [53] 0.979 | [54] 0.887 | [55] 0.956 | [56] 0.946 | [57] 0.984 | [58] 0.943 | [59] 0.912 | [60] 0.946 | [61] 0.914 | [62] 0.937 | [63] 0.975 | [64] 0.947 | [65] 0.908 | [66] 0.922 | [67] 0.953 | [68] 0.929 | [69] 0.977 | [70] 0.936 | [71] 0.973 | [72] 0.98 | [73] 0.926 | [74] 0.983 | [75] 0.918 | [76] 0.982 | [77] 0.97 | [78] 0.876 | [79] 0.966 | [80] 0.93 | [81] 0.957 | [82] 0.995 | [83] 0.946 | [84] 0.98 | [85] 0.905 | [86] 0.911 | [87] 0.896 | [88] 0.976 | [89] 0.861 | [90] 0.979 | [91] 0.976 | [92] 0.974 | [93] 0.97 | [94] 0.992
active: [7] 0.773

Cc1cc(NC(=O)Nc2cccc(C(F)(F)F)c2)n(C)n1
inactive: [1] 1 | [2] 0.997 | S. cerevisiae deletion strains, locus YCL061C, strain MRC1, stronger effect = lower value 1.01 | [3] 0.983 | [4] 0.998 | [5] 1.01 | [6] 1.01 | [7] 1.08 | [8] 0.989 | [9] 0.998 | [10] 0.992 | [11] 1.02 | [12] 1.01 | [13] 0.986 | [14] 1.09 | [15] 0.987 | [16] 1 | [17] 1.01 | [18] 0.998 | [19] 0.991 | [20] 1.01 | [21] 1 | [22] 1 | [23] 0.989 | [24] 0.981 | [25] 1.08 | S. cerevisiae strains, strain wild type, stronger effect = lower value 0.986
